Screens from PubChem BioAssay.
KCNQ2 inh = blocks the rat KCNQ2 potassium channel | 1.1% of 310,000 active | B-score at 10 µM | AID 2156 | CHO-K1 KCNQ2, FluxOR thallium flux, 20 min; stronger effect = lower value | O88943;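 active = fluorescence ratio B-score at most minus 3 library SDs, with starting brightness B-score within 2 library SDs, cut at about -5.5 in these data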
KCNQ2 pot = KCNQ2 (rat) channel potentiation. CHO-K1 KCNQ2, FluxOR thallium flux fluorescence; stronger effect = higher value. B-score at 10 µM. 0.54% of 310,000 active;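 active = fluorescence ratio B-score at least 3 SD of library B-scores, with initial fluorescence B-score within 3 of them, cut at about 5.3 in these data; same plate scores as AID 2156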;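 also: B-score of peak minus minimum over baseline fluorescence ratio after K+ and Tl+ stimulus; positive B-score means potentiation of KCNQ2 with more thallium influx and brighter signal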
Of the large screens only hits and unclear results are named; the others gave an inactive call. Only some compounds are listed: those with a hit (about 1.6% of all), similar ones and a draw of the others.

OCCN1CCN(C2Cc3cc(Cl)ccc3Sc3ccc(Cl)cc32)CC1 (stereo not drawn) (tested in a mixture with another compound)	none (no result: KCNQ2 pot)
Cc1ccc(C(=O)N2Cc3ccccc3CC2C(=O)O)cc1 (stereo not drawn)	none
COc1ccc2[nH]c3c(c2c1)CCN1C(=O)N([C@@H](C)C(=O)NCc2ccc(F)cc2)C(=O)[C@]31C	none (no result: KCNQ2 pot)
Cc1ccc(C)c(NS(=O)(=O)c2cc(C(=O)Nc3ccccc3-c3ccccc3)ccc2Cl)c1	KCNQ2 inh -7.1
Cc1ccc(C2c3[nH]c4ccccc4c3C[C@H]3C(=O)N(c4ccccc4C(=O)NCCCN4CCOCC4)C(=O)N23)cc1 (stereo partly drawn)	none (no result: KCNQ2 pot)
CC1CCCN(C(=O)CN(C)S(=O)(=O)c2ccc3c(c2)c(=O)n(C)c(=O)n3C)C1 (stereo not drawn)	none
CC(NC(=O)c1c(O)c2ccccc2n(C)c1=O)c1ccccc1 (stereo not drawn)	KCNQ2 inh -5.78
CC(C)C1CCN(C(=O)C2CCC(=O)N(CCc3ccc(Cl)cc3)C2)CC1 (stereo not drawn)	none (no result: KCNQ2 pot)
O=C(N1CCCCC1)N1CCN(S(=O)(=O)c2ccccc2)CC1	none (no result: KCNQ2 pot)
CC(NC(=O)C12CC3CC(CC(O)(C3)C1)C2)c1ccccc1 (stereo not drawn)	none
CCCCN(C(=O)/C=C/c1ccccc1)C1CCS(=O)(=O)C1 (stereo not drawn)	none
O=C(COc1ccccc1)Nn1c(-c2ccccc2)nc2ccccc2c1=O	none
O=C(CCC1CCCCC1)NCCN1C2=NC[C@H](Cc3ccc(O)cc3)N2C[C@H]1Cc1ccc(O)cc1	none
C(=C\c1ccccc1)/CN1CCN(C(c2ccccc2)c2ccccc2)CC1	none (no result: KCNQ2 pot)
Cc1nn(C2CCCO2)c(=O)nc1N (stereo not drawn)	none (no result: KCNQ2 pot)
Cc1oc2c(c1C(=O)c1ccccc1)C(=O)C(=O)c1ccccc1-2	KCNQ2 inh -7.18
CCC1Oc2ccc(C)cc2N(Cc2cccc(C)c2)C1=O (stereo not drawn)	KCNQ2 inh -5.9
CC(C)(C)C(=O)Nc1ccccc1C(=O)NCc1cccnc1	none
Cc1ccc2cc(CN(Cc3cccs3)C(=O)c3ccco3)c3nnnn3c2c1C	KCNQ2 inh -6.03
CCCC[C@@H]1CN=C(N)N1CC(C)(C)C	none
CC1(C)CCC[C@@]2(C)CC=C(C(=O)O)[C@@H]3C[C@]312	none (no result: KCNQ2 pot)
COCCN(C(=S)Nc1ccc(OC)cc1)C(C)c1cccs1 (stereo not drawn)	none
CCCc1cc(C(=O)Nc2cc(OC)c(Cl)cc2OC)no1	none
Cc1ccc(S(=O)(=O)/N=C(/NC(=S)Nc2ccccc2)c2ccccc2)cc1	none (no result: KCNQ2 pot)
COc1ccc(N(C)S(=O)(=O)c2cccc(C(=O)NC3CCCC(C)C3C)c2)cc1 (stereo not drawn)	KCNQ2 inh -7.29
CC(=O)N(C)c1ccc(NCc2cc(=O)oc3cc(C)c(O)cc23)cc1	none
Cc1ccc(NC(=S)N(Cc2ccco2)C(C)c2cccs2)c(Cl)c1 (stereo not drawn)	KCNQ2 inh -6.2
CCCNC(=O)c1ccc(N2CCC3(CC2)CC(c2ccccc2)=NO3)c(NC(=O)c2ccc(Br)cc2)c1	none (no result: KCNQ2 pot)
CCn1nc(C)cc1C(=O)Sc1cccc(Cl)c1	none (no result: KCNQ2 pot)
OC(CCc1ccncc1)COc1ccccc1 (stereo not drawn)	none
COc1cccc(/C=N/NC(=O)c2nc(-c3ccccc3)cc(-c3ccccc3)n2)c1	KCNQ2 inh -6.9
CCC(C)N(C(=O)CSc1ccc(NC(C)=O)cc1)C1CCS(=O)(=O)C1 (stereo not drawn)	none
O=c1c2ccccc2nc(SCc2nnc(-c3ccccc3)o2)n1-c1ccc(F)cc1F	KCNQ2 inh -6.43
O=C(NNC(=O)C1CCN(S(=O)(=O)c2ccc(Cl)cc2)CC1)c1ccccc1O	none (no result: KCNQ2 pot)
CCNc1nc(NC(C)C)nc(SCCOc2ccc(C)cc2)n1	KCNQ2 inh -5.6
CC1=NN(C(=O)c2ccccc2Br)C(O)(c2ccc(Cl)cc2)C1 (stereo not drawn)	none
Cn1c(/N=C/c2c(O)ccc3ccccc23)nc2ccccc21	KCNQ2 pot 9.9
N/C(=N\OC(=O)CC1CCCCC1)c1cccc([N+](=O)[O-])c1	KCNQ2 pot 10
O=C(NCc1cccnc1)/C(=C/c1ccc(-c2ccc(Cl)cc2)o1)S(=O)(=O)c1ccccc1	KCNQ2 inh -6.2
Cc1cccc(C(=O)NC(=S)NC(C)c2ccccc2)c1 (stereo not drawn)	none (no result: KCNQ2 pot)
CC1CCCCN1CCCNC(=O)CN1C(=O)c2cccnc2Oc2ccc(Cl)cc21 (stereo not drawn)	none (no result: KCNQ2 pot)
CCOC(=O)C1(Cc2ccccc2)CCCN(Cc2ccc(OCCO)cc2)C1 (stereo not drawn)	none
CC1CCN(C(=O)CSc2nc3c(c(=O)n(C)c(=O)n3C)n2C)CC1	none
COc1ccccc1-c1nc2cc3ccccc3cc2nc1-c1ccccc1	none (no result: KCNQ2 pot)
O=C(NCc1cccnc1)/C(=C\c1ccc(-c2ccc(Br)cc2)o1)S(=O)(=O)c1ccccc1	none (no result: KCNQ2 pot)
Cc1ccc(NC(=O)C2Cc3ccccc3CN2C(=O)c2ccccc2)cc1Cl (stereo not drawn)	KCNQ2 inh -6.1
O=C(NCc1ccccc1)C(c1ccccc1)N(Cc1ccc2c(c1)OCO2)C(=O)Cc1cccs1 (stereo not drawn)	KCNQ2 inh -7.01
CN1CCN(C2Cc3cc(Cl)ccc3Sc3cc(F)ccc32)CC1 (stereo not drawn)	KCNQ2 inh -6.89
COc1ccc(C2(c3ccc(O)cc3O)CC(c3ccccc3Cl)NC(=S)N2)cc1 (stereo not drawn)	KCNQ2 pot 6.1
CN1c2ccccc2C(C)(C)C12C=Nc1c(cc(N3CCOCC3)c3ccccc13)O2 (stereo not drawn)	none (no result: KCNQ2 pot)
COc1ccc(CNC(=O)c2coc(=O)c3ccccc23)c(OC)c1	none (no result: KCNQ2 pot)
CC(=O)n1cc(Nc2ccc([N+](=O)[O-])cc2)c2ccccc21	none
O=C(Nc1ccn(-c2ccccc2)n1)c1ccc(S(=O)(=O)N2CCCCCC2)cc1	none
COc1cc(C(=O)NC(=S)N(C)Cc2ccccc2)cc(OC)c1OC	none (no result: KCNQ2 pot)
CC1(C)CC1C(=O)Nc1ccc([N+](=O)[O-])cc1Br (stereo not drawn)	none
CCc1ccccc1NC(=O)C(Cc1ccccc1)c1nn[nH]n1 (stereo not drawn)	none
Cc1ccc(Cn2ccc(NC(=O)c3c(-c4ccccc4Cl)noc3C)n2)cc1	none
Cc1ccccc1OCC(O)CN1CCN(CCN2C(=O)c3cccc4cccc(c34)C2=O)CC1 (stereo not drawn)	none (no result: KCNQ2 pot)
COc1ccc(CNC(=O)C(c2ccc(C)o2)N(C(=O)c2csnn2)c2ccc(C(C)C)cc2)cc1 (stereo not drawn)	KCNQ2 inh -6.1
Cc1nn(C(C)(C)C)c(OC(=O)c2cccs2)c1Sc1ccccc1	KCNQ2 inh -7.98
COc1cc(C(=O)NC(=S)N(CCc2ccccc2)CCc2ccccc2)cc(OC)c1OC	KCNQ2 pot 18
O=C(c1cc(Cl)ccc1[N+](=O)[O-])N1CCc2ccccc2C1	none (no result: KCNQ2 pot)
Cc1ccc(C(=O)NC(=S)N(C)Cc2ccccc2)cc1	none
CCCCNC(=O)Nc1ncn[nH]1	none (no result: KCNQ2 pot)
CCOC(=O)C1(CCOc2ccccc2)CCN(Cc2cccc(OC)c2O)CC1	none (no result: KCNQ2 pot)
c1ccc(N(c2ccccc2)c2nc(N3CCCC3)nc(-n3ccnc3)n2)cc1	none (no result: KCNQ2 pot)
COc1cc(/C=C2/C(=O)NN(c3ccc(C)c(Cl)c3)C2=O)cc([N+](=O)[O-])c1O	none (no result: KCNQ2 pot)
Cc1ccccc1OCC(=O)Nc1ccccc1N1CCC(C)CC1	KCNQ2 inh -6.2
O=C(Sc1cccc2cccnc12)c1ccccc1Br	KCNQ2 inh -6.2
Cc1cc(C)cc(NC(=O)/C=C/c2ccc([N+](=O)[O-])s2)c1	none (no result: KCNQ2 pot)
Cc1cccc(-c2cc(C(=O)Nc3c(C)n(C)n(-c4ccccc4)c3=O)c3ccccc3n2)c1	KCNQ2 inh -5.9
CCc1cccc(NC(=O)COC(=O)/C=C/c2cccs2)c1	none (no result: KCNQ2 pot)
N#C[C@H]1[C@H](c2ccccc2)[C@](C#N)(C(=O)c2ccccc2)[C@@H]2C=Cc3ccccc3N21	KCNQ2 inh -8.6
O=C(Cc1cccs1)NCCSc1c(-c2ccc(Cl)cc2)[nH]c2ccccc12	KCNQ2 inh -7.1
CCC(C)(C)n1nnnc1C(c1cc2cc(C)ccc2[nH]c1=O)N1CCCc2ccccc21 (stereo not drawn)	KCNQ2 pot 33.7
CCCCCCCC(=O)Nc1cc(C(=O)NCCC)ccc1N1CCC2(CC1)CC(c1ccccc1)=NO2	KCNQ2 inh -5.98
COc1nnc(-c2ccc(N3CCOCC3)c(NC(=O)C3CCCCC3)c2)c2ccccc12	none (no result: KCNQ2 pot)
